These results are taken from PubChem BioAssay AID651965 (National Center for Advancing Translational Sciences (NCATS), 2013).

In all, about 340,000 compounds went through this assay and about 6,400 (1.9%) were called active. Inconclusive results (about 4%) are left out. Calls come from the whole dose curve; as a rule, active = well fitted falling curve with a large enough effect; inconclusive = small, poorly fitted or top-dose-only effect; inactive = no such curve, though single readings can be large or run the other way. The entries come from a sample that favours actives as a whole.
Potency is the fitted concentration of half-maximal effect.

Sequence of ATP-dependent Clp protease proteolytic subunit (Bacillus subtilis (strain 168)) (P80244 whole entry, looked up): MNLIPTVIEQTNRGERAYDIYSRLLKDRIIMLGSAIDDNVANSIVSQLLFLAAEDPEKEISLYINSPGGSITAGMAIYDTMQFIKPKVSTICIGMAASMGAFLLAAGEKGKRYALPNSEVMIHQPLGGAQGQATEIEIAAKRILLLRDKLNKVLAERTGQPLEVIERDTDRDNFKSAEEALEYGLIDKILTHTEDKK

The assay concerns the target ATP-dependent Clp protease proteolytic subunit (Bacillus subtilis (strain 168)) (UniProt P80244). In words: qHTS Assay for Activators of ClpP. Note: the source files actives as falling curves though it sought activators and does not explain the sign; nearly all actives have a fitted effect of over 65% in size. Particulars: purified B. subtilis ClpP, FRET peptide cleavage, 20 min; series mostly up to 57.5 µM; activity change, negative = active: at the top concentration. The method in brief:
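FRET quenching reversal measured ClpP activation: 10 microg/mL B. subtilis ClpP at pH 8 with the FRET-FV decapeptide, read at 430 nm after 320 nm excitation. The 20-min minus 0-min signal was scaled between DMSO/no-enzyme wells and ADEP (5.8 microM final).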
A general note: qHTS replaces the single test concentration by a dilution series.
On to `CC(C)c1ccc(OCC(O)CN2CCN(c3ccccn3)CC2)cc1` (stereo unspecified), for which the “activity change, negative = active” value was -1.52% (inactive).

For the compound `O=C(CCC1CCCN(C(=O)Cc2ccc(F)cc2)C1)N1CCN(c2ccccn2)CC1` (stereo unspecified), the “activity change, negative = active” value was -1.11% (inactive).

Turning to `CCc1nc2c(OCc3ccc(C(F)(F)F)cc3)cccn2c1N(C)C(=O)CC(C)C`, the “activity change, negative = active” value is 1.18% (inactive).

Consider `Cc1cccc(C(=O)Nc2ccc3c(c2)C(=O)N(CC(C)C)C3=O)c1`, for which the “activity change, negative = active” value is 4.1% (inactive).

As for `CC(C)(C)c1cc(C(=O)NCc2cccnc2)ccn1`, the “activity change, negative = active” value is -1.27% (inactive).

As to `COc1cc2c(cc1NC(=O)CN1CCN(S(=O)(=O)c3ccc(F)cc3)CC1)oc1ccccc12`, the Potency is 11.2 µM (active).

Regarding `Nc1nonc1C(=O)NCCc1ccccc1`, the “activity change, negative = active” value is 1.64% (inactive).

`COc1ccc(CC(=O)Nc2ccc(-c3nnc(-c4ccccc4)o3)cc2)cc1`: the Potency was 7.08 µM (active).

With `COCCn1c(C)cc(C(=O)COC(=O)CNC(=O)c2ccco2)c1C`, the “activity change, negative = active” value was -1.27% (inactive).

As to `CC(C)(C)C1CCC(=NNC(=O)c2ccc(Br)o2)CC1` (stereo unspecified), the “activity change, negative = active” value is -0.0122% (inactive).

`O=C(CSc1nnc(-c2ccc(NS(=O)(=O)c3ccccc3)cc2)o1)NCC1CCCO1` (stereo unspecified): the “activity change, negative = active” value was -5.44% (inactive).

As for `CCCNC(=O)C1(C)CCN(C(=O)c2cc(F)ccc2C)C1` (stereo unspecified), the “activity change, negative = active” value was 0.883% (inactive).

For `COc1ccc2nc(/N=C(\N)NC(=O)Nc3ccccc3)nc(C)c2c1`, the Potency is 14.1 µM (active).

Turning to `COc1ccc(N2CCN(C(c3cc4ccc(C)cc4[nH]c3=O)c3nnnn3C3CCCC3)CC2)cc1` (stereo unspecified), the “activity change, negative = active” value was -8.89% (inactive).

In the case of `O=C(Nc1ccccc1)c1ccc(NC(=O)c2cccs2)cc1`, the “activity change, negative = active” value was -22.6% (inactive).

Consider `CC1(C(=O)NCc2cccc3ccccc23)CCN1Cc1ccc(-c2ccccc2)o1` (stereo unspecified), for which the “activity change, negative = active” value is -22.3% (inactive).

Turning to `CCC(C(=O)NCc1ccccc1)n1c(Cc2cc(F)cc(F)c2)nc2ccccc21` (stereo unspecified), the “activity change, negative = active” value is -1.02% (inactive).

`COc1cc2nc(N3CCCN(C)CC3)nc(NC3CC3)c2cc1OC`: the “activity change, negative = active” value is 4.13% (inactive).

As for `Cc1ccc(C=O)cc1Cl`, the “activity change, negative = active” value was 0.201% (inactive).

With `CCCCOCCCNC(=O)C[C@@H]1C[C@@]2(C(=O)OC)CCCCC=C2N(CCC2=CCCCC2)C1=O`, the “activity change, negative = active” value was 1.12% (inactive).

Consider `NC1=CC(=O)C(=O)c2cccnc21`, for which the “activity change, negative = active” value was 0.0838% (inactive).

For `Nc1nc(N)c(N=O)c(N)n1`, the “activity change, negative = active” value is 0.185% (inactive).

With `CCCCC(O)C1=C[N+](=O)CC=C1` (stereo unspecified), the “activity change, negative = active” value is -4.82% (inactive).

In the case of `CCC(C)(C)NC(=O)C(c1cccn1C)N(Cc1ccc(C)cc1)C(=O)Cn1nnc2ccccc21` (stereo unspecified), the Potency was 31.6 µM (active).

`CC(=O)Nc1ccc(NC(=O)COc2ccc(-c3ccccc3)cc2)cc1`: the “activity change, negative = active” value is 0.862% (inactive).

Regarding `COc1ccccc1-c1cc(NC(C)=O)c2ncc(-c3ccc(F)cc3)n2c1`, the “activity change, negative = active” value is 4.69% (inactive).
